rRNA inh HTS: inhibits bacterial ribosomal RNA function over humanized ribosomes; AID 720706; E. coli WT GFP vs humanized-ribosome RFP mutants, fluorescence, 24 h; stronger effect = lower value; DMSO median 0, no signal -100; 1.6% of 350,000 active; GFP signal change (wild-type ribosome), % (no concentration beside the values);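 active = significant combined selectivity score with lowered wild-type GFP, culture density cut under 30%, mutant RFP and density less affected; inactive = any of these conditions unmet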
LGR2 inh: blocks bursicon-induced cAMP signaling via Drosophila LGR2. HEK293 LGR2, CRE-luciferase, bursicon-stimulated, 4 h. inhibition, % at 9.99 µM. AID 720647. 0.35% of 380,000 active;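 active = drop in luminescence signal, shown as inhibition above about 50% in the replicate tests, limit read from the data, passing the limit was not always enough; inconclusive = probably only some replicates passing the limit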;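 also: agonist challenge used bursicon conditioned medium at about half maximal strength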
PGC1a acetyl inh: PGC1a acetylation modulation, inhibitor mode. U2OS PGC1a acetylation, AlphaScreen anti-acetyl-lysine; with virally co-expressed GCN5 acetyltransferase. inhibition, % at 15.6 µM. 0.17% of 350,000 active;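 active = every replicate shows inhibition of at least 40%; inconclusive = mean inhibition at least 40% but some replicate below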;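 also: 0% = neutral control wells and 100% = positive control wells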
SIRT5 block: blocks human SIRT5 desuccinylation of peptide; Q9NXA8; Purified SirT5, succinyl-peptide AMC, trypsin-coupled fluorescence; inhibition, % at 15 µM; 1.1% of 330,000 active; in the data active = inhibition above about 15%; inconclusive = no clear call, values can overlap the other calls
Target sequence (Q9NXA8 whole entry, looked up): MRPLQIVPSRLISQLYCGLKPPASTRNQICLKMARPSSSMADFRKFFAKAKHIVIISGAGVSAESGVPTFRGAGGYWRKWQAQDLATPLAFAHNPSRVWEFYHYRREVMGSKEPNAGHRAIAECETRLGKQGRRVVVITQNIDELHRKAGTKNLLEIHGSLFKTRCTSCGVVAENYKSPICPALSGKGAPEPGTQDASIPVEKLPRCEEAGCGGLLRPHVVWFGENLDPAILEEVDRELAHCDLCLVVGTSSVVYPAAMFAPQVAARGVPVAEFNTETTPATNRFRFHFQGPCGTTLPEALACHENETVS
EWS-Fli block: inhibitors of EWS/Fli oncoprotein transcriptional activity; 0.67% of 350,000 active; A673 NR0B1-luciferase reporter, viability-normalised; inhibition, % at 12.6 µM; AID 651661;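 active = mean inhibition of at least 50% after viability correction, with every replicate also passing that limit; inconclusive = mean reaches 50% but only one of two replicates passes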;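 also: firefly luciferase signal divided by Alamar Blue viability fluorescence both relative to DMSO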
PAX8 reporter: inhibitors of PAX8 transcriptional activity in RMG-I cells; inhibition, % at 12.6 µM; 1.2% of 360,000 active; RMG-I TPO-luciferase reporter, SteadyGlo, 24 h; AID 652154;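 active = mean replicate inhibition at least 60% with every replicate also reaching 60%; inconclusive = only one of the two criteria is met; inactive = mean below 60% and not all replicates reaching 60%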;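 also: luciferase light reporting Pax8 driven TPO promoter activity; plate controls were median of neutral control wells for no effect and mitoxantrone controls for full effect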
* hit, by the source's call; ? = inconclusive; . = no result given. Shown are actives, neighbours in structure and some others; about 3.4% of the full set was active somewhere.

SMILES | rRNA inh HTS | LGR2 inh | PGC1a acetyl inh | SIRT5 block | EWS-Fli block | PAX8 reporter
Cc1ccc(S(=O)(=O)c2ccc([N+](=O)[O-])o2)cc1 | -22 | ? | . | -10 | 43 | 127*
C[C@@H]1CCCCO[C@@H](CN(C)C(=O)Nc2ccc(C(F)(F)F)cc2)[C@H](C)CN([C@H](C)CO)C(=O)c2cc(NS(=O)(=O)c3ccc(F)cc3)ccc2O1 | 5 | 1 | -1 | 0 | 20 | 88*
COC(=O)c1ccc2c(c1)C(=O)/C(=C/c1ccc(O)cc1)O2 | . | -36 | 4 | . | . | -88
O=C(C[C@@H]1CC[C@H]2[C@@H](COC[C@@H](O)CN2Cc2ccc(Oc3ccccc3)cc2)O1)Nc1nccs1 | -29 | 3 | -3 | 3 | 39 | 33
Cc1ccc2c(c1)C(=O)N1[C@H]3c4cc(Cl)ccc4OC[C@@H]3[C@H](c3ccccc3)[C@]1(C)C(=O)N2 | 12 | -3 | -3 | . | 52* | 4
CCC/C=C/c1ccc(CN2C(C)C(=O)N(Cc3cn(CCC4OCCCO4)nn3)CCS2(=O)=O)cc1 (stereo not drawn) | -4 | 8 | . | 22* | 5 | 81*
CO[C@@H]1CN(C)C(=O)c2ccc(NC(=O)C3CCOCC3)cc2OC[C@H](C)NC[C@@H]1C | 1 | 3 | 1 | -3 | 8 | .
CCCC#Cc1ccc([C@@H]2[C@@H](C#N)N(C(=O)C3CCCCC3)[C@H]2CO)cc1 | -17 | 4 | 4 | 4 | 14 | 83*
COC(=O)c1ccc(CN2CCCC(CNC(=O)Cc3ccc(OC)cc3)C2)cc1 (stereo not drawn) | 5 | . | 5 | 0 | 4 | 14
COc1cccc(C(=O)N2CCN(C(=O)c3cccc4ccccc34)CC2)c1OC | . | 10 | 4 | . | . | .
COCC(=O)N1CC2(C1)[C@@H](c1ccccc1)[C@H](CO)N2C(=O)c1cccnc1 | 3 | 24 | 7 | -6 | -42 | -5
CCCCc1c(-c2ccccc2F)ncn1CCc1ccccc1OC | -63 | 28 | . | 28* | 33 | -4
C[C@@H]1CN([C@@H](C)CO)C(=O)Cc2cc(NS(=O)(=O)c3ccc(F)cc3)ccc2O[C@H]1CN(C)S(=O)(=O)c1cccs1 | -5 | -5 | -8 | 2 | -10 | -19
CCOC(=O)Cn1c(-c2ccc(OC)cc2)c(-c2ccc(OC)cc2)nnc1=O | -22* | . | 9 | 2 | 26 | 20
COc1ccc2cc(C[C@@H]3CC[C@@H](CO)O3)ccc2c1 | -23* | -66 | 11 | . | -85 | -216
CNC[C@H]1Oc2c(NC(=O)c3nc4ccccc4s3)cccc2C(=O)N([C@H](C)CO)C[C@@H]1C | -2 | 23 | 0 | . | 58* | 61*
COc1ccc(S(=O)(=O)N(C)C[C@H]2Oc3cc(C#CC4CC4)ccc3S(=O)(=O)N([C@@H](C)CO)C[C@H]2C)cc1 | 4 | 1 | -24 | 22* | 16 | .
COc1ccc(S(=O)(=O)Nc2cccc(-c3ccc(N4CCCCCC4)nn3)c2)cc1OC | 6 | -36 | -5 | 0 | . | -48
CCCCCCOc1ccc(/C(C)=N/NC2=NCCN2)cc1[N+](=O)[O-] | -60 | -10 | . | 1 | 59* | 10
COc1cccc(/C=N/NC(=S)Nc2cccnc2)c1 | -6 | -10 | . | -2 | -35 | -29
COc1ccccc1C(=O)Nc1ccc2c(c1)C(=O)N(C)C[C@H](OC)[C@@H](C)CN[C@@H](C)CO2 | 0 | -3 | -8 | 3 | 2 | -2
CC1(C(=O)NCc2ccccc2)Cc2c(-c3ccc(C(N)=O)cc3)ccnc2O1 (stereo not drawn) | -6 | -12 | . | 0 | 54* | -11
CCCNC(=O)N[C@H]1C=C[C@H](CC(=O)NC2CCC2)O[C@H]1CO | 0 | 2 | 13 | -2 | 1 | -11
O=C(C[C@@H]1CC[C@H]2[C@@H](COC[C@H](O)CN2Cc2cc(F)cc(F)c2)O1)NCc1cccc(F)c1 | -4 | 5 | -6 | 0 | 4 | 13
O=C(N[C@H]1C=C[C@H](CC(=O)N2CCc3ccccc3C2)O[C@@H]1CO)C1CCOCC1 | 4 | 6 | 0 | 0 | 1 | .
SMILES | rRNA inh HTS | LGR2 inh | PGC1a acetyl inh | SIRT5 block | EWS-Fli block | PAX8 reporter
COc1ccc(NC(=O)N(C)C[C@@H]2Oc3ccc(NC(=O)C4CC4)cc3CC(=O)N([C@@H](C)CO)C[C@H]2C)cc1 | 2 | -12 | -5 | -1 | 0 | 12
C[C@@H]1CN([C@H](C)CO)C(=O)c2cc(NS(=O)(=O)c3ccccc3)ccc2O[C@@H](C)CCCCO[C@@H]1CN(C)S(=O)(=O)c1cccs1 | -3 | 3 | 1 | 2 | 5 | 21
Oc1cccc2c(NC(=S)Nc3ccc(SC(F)F)cc3)cccc12 | -41* | -18 | . | -5 | 2 | -20
CSc1nc(Cl)cc(Nc2ccccc2N)n1 | -23* | 8 | -5 | -4 | 12 | 18
O=C(c1ccccc1)N1CC(=O)N2[C@H](CO)[C@H](c3ccc(/C=C/c4ccccc4)cc3)[C@H]2C1 | -36 | . | . | . | . | .
CC(C)(C)Cc1nnc(NC(=O)Cc2cccs2)s1 | -4 | -46 | -9 | 29* | -6 | -22
Cc1ccc2nc(-c3ccc(NC(=O)COC(=O)c4ccco4)cc3)sc2c1 | . | 66* | . | . | . | -38
C[C@@H]1CN([C@H](C)CO)S(=O)(=O)c2ccc(C#CC3CC3)cc2O[C@H]1CN(C)C(=O)c1ccccn1 | -15 | 5 | -22 | 1 | -1 | .
CCOC(=O)c1[nH]c2c(c1C)C(=O)CC(c1ccc(F)cc1)C2 (stereo not drawn) | 17 | -18 | -5 | 0 | 63* | 44
C[C@@H]1CCCCO[C@@H](CN(C)Cc2ccc(Cl)c(Cl)c2)[C@H](C)CN([C@@H](C)CO)C(=O)c2cc(NC(=O)Nc3ccc(F)cc3)ccc2O1 | 5 | 19 | -35 | 3 | 9 | 67*
O=C(O)c1ccc(COc2ccc3c(c2)CCC3)cc1 | -15 | -44 | 5 | 1 | 5 | -11
